Measured values reported in the supplement of paper PMC11732987, “Enantioselective OTUD7B fragment discovery through chemoproteomics screening and high-throughput optimisation” (Communications Chemistry, 2025).

What was measured:
Experiment in all cases: log2 ratio of Biotin-Ahx-Ub-VS probe labelling (fragment/DMSO); higher = less target engagement (more negative = stronger competition), active = hit call of the paper (q ≤ 0.05, log2 ratio ≤ -1)
Conditions in all cases: compound concentration: 200 uM; treatment time: 3 h
USP42 = target: T1, USP42 (UniProt Q9H9J4)
T1 sequence (whole entry): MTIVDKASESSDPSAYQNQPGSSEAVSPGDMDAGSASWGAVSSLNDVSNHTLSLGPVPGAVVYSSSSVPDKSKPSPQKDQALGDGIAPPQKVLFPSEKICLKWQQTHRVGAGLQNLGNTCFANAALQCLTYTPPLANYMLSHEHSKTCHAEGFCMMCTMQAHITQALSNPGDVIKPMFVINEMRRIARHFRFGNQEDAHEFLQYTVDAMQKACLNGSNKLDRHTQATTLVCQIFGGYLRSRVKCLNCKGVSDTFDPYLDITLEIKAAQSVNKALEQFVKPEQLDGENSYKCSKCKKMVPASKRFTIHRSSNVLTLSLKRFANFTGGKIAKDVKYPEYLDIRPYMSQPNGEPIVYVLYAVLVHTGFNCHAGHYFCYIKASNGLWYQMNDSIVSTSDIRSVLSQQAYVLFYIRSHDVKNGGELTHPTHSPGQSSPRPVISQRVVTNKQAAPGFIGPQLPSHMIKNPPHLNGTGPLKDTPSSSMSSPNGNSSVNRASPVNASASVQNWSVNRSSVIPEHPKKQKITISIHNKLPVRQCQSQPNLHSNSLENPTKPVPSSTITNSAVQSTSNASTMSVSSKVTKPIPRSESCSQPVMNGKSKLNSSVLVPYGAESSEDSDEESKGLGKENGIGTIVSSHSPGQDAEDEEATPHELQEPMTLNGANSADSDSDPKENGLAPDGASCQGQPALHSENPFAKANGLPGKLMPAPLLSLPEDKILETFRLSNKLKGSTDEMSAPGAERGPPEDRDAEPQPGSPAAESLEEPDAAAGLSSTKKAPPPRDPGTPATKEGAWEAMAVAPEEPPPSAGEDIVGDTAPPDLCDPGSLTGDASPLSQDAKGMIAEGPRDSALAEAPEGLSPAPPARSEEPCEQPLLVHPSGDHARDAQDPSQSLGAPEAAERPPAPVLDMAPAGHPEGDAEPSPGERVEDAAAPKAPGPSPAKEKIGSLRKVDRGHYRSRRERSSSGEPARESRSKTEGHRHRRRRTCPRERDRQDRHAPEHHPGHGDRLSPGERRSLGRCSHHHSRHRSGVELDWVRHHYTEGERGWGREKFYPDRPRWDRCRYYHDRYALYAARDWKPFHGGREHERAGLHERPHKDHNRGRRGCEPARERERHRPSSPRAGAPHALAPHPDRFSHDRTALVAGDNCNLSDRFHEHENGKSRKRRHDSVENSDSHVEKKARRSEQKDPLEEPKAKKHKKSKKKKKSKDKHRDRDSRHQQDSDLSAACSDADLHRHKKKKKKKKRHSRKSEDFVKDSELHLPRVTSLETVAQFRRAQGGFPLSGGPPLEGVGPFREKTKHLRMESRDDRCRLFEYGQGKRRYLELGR
Summary of the method: (§1)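 Labelled DUBs from HEK293T lysate were NeutrAvidin-enriched, digested with LysC and trypsin, and run by diaPASEF LC-MS/MS. Before that, each 495 µg sample in Tris/CHAPS/IGEPAL buffer with protease inhibitors was treated in triplicate with fragment at 200 µM or vehicle for 3 h, then with Biotin-Ahx-Ub-VS at 0.5 µM final for 1 h. Values are average log2 ratios of fragment over vehicle by unpaired t-test, based on global-median-normalised Spectronaut label-free quantities from proteins with ≥2 unique peptides.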

USP46 = USP46 (UniProt P62068)
Sequence of USP46 (P62068 whole entry): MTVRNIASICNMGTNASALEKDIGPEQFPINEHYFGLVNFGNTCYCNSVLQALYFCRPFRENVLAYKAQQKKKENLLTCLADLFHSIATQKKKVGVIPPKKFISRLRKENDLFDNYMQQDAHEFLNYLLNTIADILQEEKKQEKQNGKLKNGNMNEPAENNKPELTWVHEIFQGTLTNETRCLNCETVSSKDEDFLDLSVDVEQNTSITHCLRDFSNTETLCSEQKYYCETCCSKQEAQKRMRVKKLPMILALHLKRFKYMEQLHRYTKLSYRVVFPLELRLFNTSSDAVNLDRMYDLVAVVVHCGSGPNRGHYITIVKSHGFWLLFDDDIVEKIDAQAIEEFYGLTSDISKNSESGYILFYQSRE
Summary of the method: as §1

USP47 = target: T2, USP47 (UniProt Q96K76)
T2 sequence (whole entry): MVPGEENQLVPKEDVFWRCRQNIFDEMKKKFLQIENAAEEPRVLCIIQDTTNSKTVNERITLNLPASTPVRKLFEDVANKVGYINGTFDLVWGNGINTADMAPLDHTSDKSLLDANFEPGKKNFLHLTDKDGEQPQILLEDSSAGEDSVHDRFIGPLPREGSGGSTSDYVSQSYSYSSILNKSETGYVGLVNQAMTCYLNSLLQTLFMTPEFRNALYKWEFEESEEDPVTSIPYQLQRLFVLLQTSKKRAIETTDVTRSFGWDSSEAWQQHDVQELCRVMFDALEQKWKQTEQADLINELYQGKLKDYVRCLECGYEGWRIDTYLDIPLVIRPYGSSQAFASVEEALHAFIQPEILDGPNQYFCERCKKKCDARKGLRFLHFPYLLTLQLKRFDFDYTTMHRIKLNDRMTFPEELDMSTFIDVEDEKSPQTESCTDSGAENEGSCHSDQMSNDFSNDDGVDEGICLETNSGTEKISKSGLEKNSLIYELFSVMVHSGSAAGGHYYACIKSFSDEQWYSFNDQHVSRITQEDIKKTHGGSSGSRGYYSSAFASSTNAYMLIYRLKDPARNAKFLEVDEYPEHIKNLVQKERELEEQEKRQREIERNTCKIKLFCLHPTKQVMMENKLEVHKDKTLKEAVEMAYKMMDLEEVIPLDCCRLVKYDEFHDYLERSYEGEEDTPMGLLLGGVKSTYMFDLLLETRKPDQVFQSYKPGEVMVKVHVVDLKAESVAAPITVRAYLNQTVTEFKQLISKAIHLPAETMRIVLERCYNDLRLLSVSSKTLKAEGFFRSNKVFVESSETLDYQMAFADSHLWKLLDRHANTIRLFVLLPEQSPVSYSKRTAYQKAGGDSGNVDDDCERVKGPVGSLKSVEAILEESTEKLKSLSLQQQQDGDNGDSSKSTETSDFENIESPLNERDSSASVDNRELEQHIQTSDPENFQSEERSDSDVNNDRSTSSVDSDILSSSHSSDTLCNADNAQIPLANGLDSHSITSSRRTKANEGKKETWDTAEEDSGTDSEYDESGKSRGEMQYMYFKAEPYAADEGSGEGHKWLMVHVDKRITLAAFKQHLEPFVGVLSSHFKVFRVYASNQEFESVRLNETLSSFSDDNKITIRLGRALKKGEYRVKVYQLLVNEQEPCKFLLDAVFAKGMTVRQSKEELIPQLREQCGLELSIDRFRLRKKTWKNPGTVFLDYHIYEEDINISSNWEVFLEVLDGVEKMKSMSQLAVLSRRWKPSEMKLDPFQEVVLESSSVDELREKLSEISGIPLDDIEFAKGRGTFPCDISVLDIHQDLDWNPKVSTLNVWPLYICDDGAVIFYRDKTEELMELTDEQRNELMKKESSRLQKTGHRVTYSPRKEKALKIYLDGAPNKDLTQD
Summary of the method: as §1

USP48 = target: T3, USP48 (UniProt Q86UV5)
T3 sequence (whole entry): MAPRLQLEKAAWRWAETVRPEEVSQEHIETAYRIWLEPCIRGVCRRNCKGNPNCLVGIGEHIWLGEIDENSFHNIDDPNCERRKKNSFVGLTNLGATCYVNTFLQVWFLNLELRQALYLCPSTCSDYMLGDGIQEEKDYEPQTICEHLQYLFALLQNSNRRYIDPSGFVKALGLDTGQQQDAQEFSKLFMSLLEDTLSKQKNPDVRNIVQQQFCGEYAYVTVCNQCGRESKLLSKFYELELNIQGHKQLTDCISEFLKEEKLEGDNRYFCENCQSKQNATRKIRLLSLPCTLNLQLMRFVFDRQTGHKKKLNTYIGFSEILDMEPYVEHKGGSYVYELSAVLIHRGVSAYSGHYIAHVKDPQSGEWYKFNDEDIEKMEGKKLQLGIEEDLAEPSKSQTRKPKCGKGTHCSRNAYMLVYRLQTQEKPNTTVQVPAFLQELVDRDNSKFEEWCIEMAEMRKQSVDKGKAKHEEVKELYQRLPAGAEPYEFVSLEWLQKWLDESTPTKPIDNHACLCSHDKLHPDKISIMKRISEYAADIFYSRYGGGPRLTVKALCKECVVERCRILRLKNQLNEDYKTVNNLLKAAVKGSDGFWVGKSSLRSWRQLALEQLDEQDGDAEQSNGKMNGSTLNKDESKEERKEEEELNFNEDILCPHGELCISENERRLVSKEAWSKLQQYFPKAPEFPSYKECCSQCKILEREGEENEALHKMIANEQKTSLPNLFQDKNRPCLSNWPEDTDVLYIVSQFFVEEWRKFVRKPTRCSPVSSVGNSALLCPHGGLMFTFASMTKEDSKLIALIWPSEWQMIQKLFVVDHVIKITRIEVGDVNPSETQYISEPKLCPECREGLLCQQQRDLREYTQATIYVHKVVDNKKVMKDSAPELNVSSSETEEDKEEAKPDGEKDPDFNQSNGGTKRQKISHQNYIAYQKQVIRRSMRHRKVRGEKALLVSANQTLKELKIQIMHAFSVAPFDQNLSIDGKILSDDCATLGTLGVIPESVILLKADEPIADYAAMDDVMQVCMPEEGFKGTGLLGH
Summary of the method: as §1

USP5 = target: T4, USP5 (UniProt P45974)
T4 sequence (whole entry): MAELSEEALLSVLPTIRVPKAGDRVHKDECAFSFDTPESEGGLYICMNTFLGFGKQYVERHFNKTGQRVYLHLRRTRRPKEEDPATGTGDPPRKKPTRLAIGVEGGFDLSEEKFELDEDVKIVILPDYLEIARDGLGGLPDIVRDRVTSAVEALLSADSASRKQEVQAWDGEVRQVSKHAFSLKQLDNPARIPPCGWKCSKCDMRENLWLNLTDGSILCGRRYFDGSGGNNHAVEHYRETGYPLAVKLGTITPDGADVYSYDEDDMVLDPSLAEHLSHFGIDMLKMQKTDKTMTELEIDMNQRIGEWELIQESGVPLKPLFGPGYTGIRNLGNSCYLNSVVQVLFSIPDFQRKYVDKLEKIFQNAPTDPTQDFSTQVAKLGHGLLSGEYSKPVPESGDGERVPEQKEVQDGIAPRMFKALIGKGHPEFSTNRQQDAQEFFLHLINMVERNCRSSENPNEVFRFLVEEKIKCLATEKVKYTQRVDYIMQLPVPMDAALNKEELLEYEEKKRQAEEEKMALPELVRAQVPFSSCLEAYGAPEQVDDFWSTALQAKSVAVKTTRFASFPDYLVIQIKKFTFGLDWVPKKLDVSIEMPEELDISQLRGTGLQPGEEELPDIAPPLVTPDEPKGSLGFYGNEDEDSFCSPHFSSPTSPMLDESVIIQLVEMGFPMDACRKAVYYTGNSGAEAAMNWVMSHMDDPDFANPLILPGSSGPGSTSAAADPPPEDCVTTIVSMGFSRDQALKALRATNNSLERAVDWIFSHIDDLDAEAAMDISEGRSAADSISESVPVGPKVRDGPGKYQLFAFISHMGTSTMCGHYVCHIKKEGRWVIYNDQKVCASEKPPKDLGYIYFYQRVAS
Summary of the method: as §1

USP54 = USP54 (UniProt Q70EL1)
Sequence of USP54 (Q70EL1 whole entry): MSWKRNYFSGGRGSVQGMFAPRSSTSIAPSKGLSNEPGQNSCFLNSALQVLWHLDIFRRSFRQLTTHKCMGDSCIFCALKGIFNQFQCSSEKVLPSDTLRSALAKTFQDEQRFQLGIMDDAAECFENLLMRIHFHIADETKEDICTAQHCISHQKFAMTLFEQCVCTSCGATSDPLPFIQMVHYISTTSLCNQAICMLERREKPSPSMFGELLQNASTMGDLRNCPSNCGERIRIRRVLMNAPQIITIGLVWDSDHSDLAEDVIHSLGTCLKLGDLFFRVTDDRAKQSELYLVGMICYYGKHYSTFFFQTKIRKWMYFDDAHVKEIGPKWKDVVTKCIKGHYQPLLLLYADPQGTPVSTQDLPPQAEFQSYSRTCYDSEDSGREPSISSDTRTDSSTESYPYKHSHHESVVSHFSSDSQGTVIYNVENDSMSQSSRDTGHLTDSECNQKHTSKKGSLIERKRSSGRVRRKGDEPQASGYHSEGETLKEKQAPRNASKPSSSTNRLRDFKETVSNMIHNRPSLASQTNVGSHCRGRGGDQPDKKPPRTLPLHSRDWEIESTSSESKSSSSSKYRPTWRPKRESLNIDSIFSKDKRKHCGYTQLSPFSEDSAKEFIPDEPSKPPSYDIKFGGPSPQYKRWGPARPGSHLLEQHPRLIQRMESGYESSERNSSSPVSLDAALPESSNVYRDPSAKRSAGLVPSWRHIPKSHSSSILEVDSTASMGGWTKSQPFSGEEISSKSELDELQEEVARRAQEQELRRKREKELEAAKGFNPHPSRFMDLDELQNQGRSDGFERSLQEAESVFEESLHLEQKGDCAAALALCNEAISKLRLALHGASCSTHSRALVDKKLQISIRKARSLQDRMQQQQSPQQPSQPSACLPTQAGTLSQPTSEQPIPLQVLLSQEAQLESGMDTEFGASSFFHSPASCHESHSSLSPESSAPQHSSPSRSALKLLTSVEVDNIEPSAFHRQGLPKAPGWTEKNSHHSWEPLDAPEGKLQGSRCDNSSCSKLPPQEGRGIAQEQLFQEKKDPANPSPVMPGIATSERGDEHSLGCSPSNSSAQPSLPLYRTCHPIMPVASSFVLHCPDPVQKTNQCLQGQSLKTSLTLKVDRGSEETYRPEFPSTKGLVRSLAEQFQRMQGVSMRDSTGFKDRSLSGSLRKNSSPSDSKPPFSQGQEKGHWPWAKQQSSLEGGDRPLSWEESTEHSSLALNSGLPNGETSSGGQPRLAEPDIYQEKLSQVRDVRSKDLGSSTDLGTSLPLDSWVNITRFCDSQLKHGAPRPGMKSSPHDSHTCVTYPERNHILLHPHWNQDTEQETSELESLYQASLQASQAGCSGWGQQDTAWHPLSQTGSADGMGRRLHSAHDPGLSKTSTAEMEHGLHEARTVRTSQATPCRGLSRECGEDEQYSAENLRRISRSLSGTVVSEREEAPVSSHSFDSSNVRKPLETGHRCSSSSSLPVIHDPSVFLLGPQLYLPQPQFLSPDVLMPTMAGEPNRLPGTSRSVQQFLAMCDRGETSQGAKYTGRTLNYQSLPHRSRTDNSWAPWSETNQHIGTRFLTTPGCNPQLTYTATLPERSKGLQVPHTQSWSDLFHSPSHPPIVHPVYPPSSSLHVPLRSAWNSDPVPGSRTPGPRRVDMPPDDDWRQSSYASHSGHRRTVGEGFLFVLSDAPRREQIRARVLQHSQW
Summary of the method: as §1

USP7 = USP7 (UniProt Q93009)
Sequence of USP7 (Q93009 whole entry, looked up): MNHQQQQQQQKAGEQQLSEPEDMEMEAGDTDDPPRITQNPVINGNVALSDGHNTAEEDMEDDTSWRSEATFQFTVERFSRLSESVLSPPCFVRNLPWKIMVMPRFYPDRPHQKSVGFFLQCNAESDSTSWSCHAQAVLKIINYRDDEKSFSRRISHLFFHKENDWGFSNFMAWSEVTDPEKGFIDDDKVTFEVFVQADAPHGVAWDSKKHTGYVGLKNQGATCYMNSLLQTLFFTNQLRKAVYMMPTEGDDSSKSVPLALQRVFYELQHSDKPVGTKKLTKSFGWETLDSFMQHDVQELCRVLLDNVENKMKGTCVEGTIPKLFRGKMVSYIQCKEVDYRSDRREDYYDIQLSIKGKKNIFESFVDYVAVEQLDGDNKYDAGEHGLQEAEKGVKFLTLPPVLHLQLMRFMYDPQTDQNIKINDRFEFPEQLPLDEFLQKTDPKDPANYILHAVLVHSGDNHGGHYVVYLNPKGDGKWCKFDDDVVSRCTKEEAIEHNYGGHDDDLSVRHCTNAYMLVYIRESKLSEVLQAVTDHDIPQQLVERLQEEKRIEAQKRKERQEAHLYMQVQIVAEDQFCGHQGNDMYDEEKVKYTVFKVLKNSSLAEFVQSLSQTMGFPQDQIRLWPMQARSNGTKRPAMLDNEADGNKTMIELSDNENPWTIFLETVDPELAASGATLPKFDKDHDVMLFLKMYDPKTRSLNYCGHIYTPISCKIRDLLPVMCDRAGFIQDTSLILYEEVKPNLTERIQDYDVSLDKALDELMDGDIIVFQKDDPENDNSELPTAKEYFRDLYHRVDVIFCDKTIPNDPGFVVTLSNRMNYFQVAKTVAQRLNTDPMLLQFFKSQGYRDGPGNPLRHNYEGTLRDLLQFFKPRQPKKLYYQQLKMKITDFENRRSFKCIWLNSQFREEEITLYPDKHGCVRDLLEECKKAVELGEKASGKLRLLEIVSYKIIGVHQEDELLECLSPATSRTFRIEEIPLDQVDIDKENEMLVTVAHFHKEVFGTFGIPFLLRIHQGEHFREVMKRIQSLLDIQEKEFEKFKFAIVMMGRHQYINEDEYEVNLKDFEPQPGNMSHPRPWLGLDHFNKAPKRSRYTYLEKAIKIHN
Summary of the method: as §1

USP8 = target: T5, USP8 (UniProt P40818)
T5 sequence (whole entry): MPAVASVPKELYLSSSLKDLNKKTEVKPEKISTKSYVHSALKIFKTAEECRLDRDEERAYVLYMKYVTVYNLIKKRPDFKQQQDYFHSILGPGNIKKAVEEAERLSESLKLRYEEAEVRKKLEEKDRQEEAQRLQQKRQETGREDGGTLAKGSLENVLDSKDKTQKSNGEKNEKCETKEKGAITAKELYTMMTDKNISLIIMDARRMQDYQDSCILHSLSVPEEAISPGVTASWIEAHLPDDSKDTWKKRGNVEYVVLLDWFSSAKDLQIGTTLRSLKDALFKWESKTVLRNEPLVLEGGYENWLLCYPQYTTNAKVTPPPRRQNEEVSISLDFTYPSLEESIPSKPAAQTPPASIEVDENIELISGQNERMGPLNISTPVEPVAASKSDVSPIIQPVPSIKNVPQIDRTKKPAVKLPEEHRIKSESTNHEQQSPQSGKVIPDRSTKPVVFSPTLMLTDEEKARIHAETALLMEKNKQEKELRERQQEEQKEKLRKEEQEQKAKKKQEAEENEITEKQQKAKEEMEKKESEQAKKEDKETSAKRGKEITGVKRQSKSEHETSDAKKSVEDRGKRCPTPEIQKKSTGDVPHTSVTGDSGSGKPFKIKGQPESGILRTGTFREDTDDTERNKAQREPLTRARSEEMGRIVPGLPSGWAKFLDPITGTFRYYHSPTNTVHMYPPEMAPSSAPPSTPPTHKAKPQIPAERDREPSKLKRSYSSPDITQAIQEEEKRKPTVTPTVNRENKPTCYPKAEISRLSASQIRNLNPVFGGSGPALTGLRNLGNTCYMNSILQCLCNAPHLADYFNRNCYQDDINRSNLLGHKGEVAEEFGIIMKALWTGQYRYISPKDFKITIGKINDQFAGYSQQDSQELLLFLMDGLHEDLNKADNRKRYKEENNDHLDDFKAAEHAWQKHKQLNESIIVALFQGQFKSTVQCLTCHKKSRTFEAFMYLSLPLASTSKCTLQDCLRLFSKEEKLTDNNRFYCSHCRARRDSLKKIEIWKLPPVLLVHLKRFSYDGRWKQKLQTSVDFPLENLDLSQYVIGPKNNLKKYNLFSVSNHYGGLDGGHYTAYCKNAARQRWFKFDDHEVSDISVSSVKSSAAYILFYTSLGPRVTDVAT
Summary of the method: as §1

USP9X = USP9X (UniProt Q93008)
Summary of the method: as §1

UniProt O00487 = target: UniProt O00487
Sequence of UniProt O00487 (O00487 whole entry): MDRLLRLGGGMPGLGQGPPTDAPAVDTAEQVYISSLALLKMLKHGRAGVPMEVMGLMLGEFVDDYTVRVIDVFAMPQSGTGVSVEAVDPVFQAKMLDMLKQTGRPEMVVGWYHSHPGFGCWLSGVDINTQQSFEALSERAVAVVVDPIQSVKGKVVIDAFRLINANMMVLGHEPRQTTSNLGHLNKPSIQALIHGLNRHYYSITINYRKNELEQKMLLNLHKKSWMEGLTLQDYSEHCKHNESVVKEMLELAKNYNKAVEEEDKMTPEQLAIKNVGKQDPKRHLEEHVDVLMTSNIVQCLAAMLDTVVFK
Summary of the method: as §1

Measured: log2 ratio of Biotin-Ahx-Ub-VS probe labelling

Cc1nc(CN2CCN(C(=O)CCl)CC2)cs1
inactive: USP42 0.251 | USP46 -0.246 | USP47 -0.236 | USP48 -0.0313 | USP5 -0.643 | USP54 -0.00411 | USP7 -0.473 | USP8 -0.444 | USP9X -0.168 | UniProt O00487 -0.171
